14 molecules from PubChem BioAssay (NCI) can be followed below.

Assay in all cases: NCI-60 one-dose screen, 48 h (100 = growth as untreated, 0 = no growth, -100 = all killed)
Test [1] has as its system DU-145 prostate. As to conditions: 10 µM unless noted.
Test [2] has as its system K-562 leukemia. The note with it: 10 µM unless noted.
The test system of test [3] is MDA-MB-231 breast. As to conditions: 10 µM unless noted.
The test system of test [4] is RXF 393 renal. The note with it: 10 µM unless noted.
Test [5] concerns SF-268 CNS. The note with it: 10 µM unless noted.
For test [6], the system named is SF-295 CNS. As to conditions: 10 µM unless noted.
For test [7], the system named is SF-539 CNS. The note with it: 10 µM unless noted.
Test [8] has as its system UACC-257 melanoma. As to conditions: 10 µM.
Test [9] has as its system M14 melanoma. The note with it: 10 µM unless noted.
The test system of test [10] is MALME-3M melanoma. The note with it: 10 µM unless noted.

About 83,000 compounds went through this panel and 20% of them were active in at least one assay; those are over-represented in the sample as a whole.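 A percent growth of 40 corresponds to 60% growth inhibition; 0 means no net growth; -100 means all cells died. Active threshold: below 10.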 Values without a mark were called inactive. Calls of active or inactive are those of the source.

With `Cc1cc(C)c(NC(=O)c2sc3nc4c(cc3c2N)CN(Cc2ccccc2)CC4)c(C)c1`, the growth in [1] is 27.6%; in test [2], 9.63% (active); in test [3] it was 44%; in test [4], 26.1%; in test [5] it was 36.5%; in test [6] it was 21.9%. Further, the growth in test [7] was 8.37% (active); in test [8], 48%; in test [9] it was 40.2%.

For the molecule `O=[N+]([O-])c1cc(S(=O)(=O)OCC2CO2)ccc1Cl` (stereo unspecified), the growth in [1] is 101%; in test [10] it was 98.1%; in test [3] it was 132%; in test [4], 103%; in test [5], 94.3%; in test [6], 101%. Further, the growth in [7] was 106%; in test [8], 100%; in test [9] it was 95.1%.

In the case of `CN=S(=O)(NC(=O)c1ccc(Cl)cc1Cl)c1ccc(Br)s1` (stereo unspecified), the growth in [1] is 111%; in test [2], 104%; in test [3], 104%; in test [4], 103%; in test [5], 109%; in test [6], 101%. The values for the growth in test [7], in test [8] and in [9] were 97%, 92.5% and 106%, respectively.

As for `CCCCCCc1nc2c(c(C)nn2-c2ccccc2)c2c1CCCCC2`, the growth in test [1] was 108%; in [2], 111%; in test [10], 105%; in test [4], 115%; in [5], 105%; in test [6], 103%. The values for the growth in [7], in [8] and in test [9] were 105%, 93.3% and 118%, respectively.

As for `COc1cc(CNC(=O)CSc2nc3ccccc3c(=O)n2Cc2cc(OC)c(OC)c(OC)c2)cc(OC)c1OC`, the growth in test [1] is 108%; in test [10], 97.5%; in test [3], 94.4%; in [4], 97.4%; in test [5] it was 97.5%; in test [6], 105%. The growth in test [7] is 96.3%; in test [8], 94.2%; in test [9], 97.2%.

As to `O=C(O)c1cccc([N+](=O)[O-])c1/C=C/c1ccccc1`, the growth in test [1] is 105%; in [10] it was 90.4%; in test [3], 109%; in test [4], 103%; in [5] it was 97.7%; in [6], 95.4%. For the same molecule, the growth is 107% in test [7], 117% in test [8] and 101% in [9].

On to `COC(=O)[C@H]1[C@H](OC)[C@@H](OC(=O)/C=C/c2ccncc2)CC2CN3CCc4c([nH]c5cc(OC)ccc45)[C@@H]3C[C@@H]21` (stereo partly specified), for which the growth in test [1] was 80%; in [2], 57.3%; in [3], 62.2%; in [4], 72.7%; in [5] it was 80.3%; in [6], 90.4%. The growth was 91% in test [7], 62.3% in test [8] and 78.4% in test [9].

`O=S(=O)(NCCCNc1nccc(-c2c(-c3ccc(O)cc3)nc3sccn23)n1)c1ccc(F)cc1`: the growth in [1] was 10.6%; in test [2] it was 7.51% (active); in test [3] it was 7.09% (active); in test [4], -12.7% (active); in test [5], 17.8%; in [6], -34.9% (active). Moreover, the growth in [7] was 0.696% (active); in [8] it was 4.9% (active); in test [9], -26.2% (active).

With `NC(=S)NN=C1CCCCC1`, the growth is 95.1% in test [1]; 40.1% in test [2]; 91.6% in test [10]; 109% in [4]; 93.5% in test [5]; 92.8% in test [6]. Besides, the growth in test [7] is 99.7%; in test [8], 73.3%; in test [9] it was 81.2%.

For `CCN(Cc1ccccc1)c1ccc(SC#N)cc1`, the growth is 98.3% in test [1]; 41% in test [2]; 88% in test [10]; 47.6% in test [4]; 83.8% in [5]; 95.3% in test [6]. Besides, the growth in test [7] was 82.2%; in test [8], 107%; in [9], 89.2%.

Consider `Clc1ccc([I+]c2ccc(Cl)cc2Cl)c(Cl)c1`, for which the growth was 4.04% (active) in [1]; 50.2% in test [10]; 38.3% in test [3]; -15.1% (active) in test [4]; 26.5% in [5]; 97.4% in test [6]. Moreover, the growth in test [7] was 16.8%; in test [8], 66.4%; in test [9], 88.8%.

Turning to `CCCCCCCCCCCCOB(OCCCCCCCCCCCC)OCCCCCCCCCCCC`, the growth was 100% in test [1]; 92.5% in test [2]; 90.4% in test [10]; 114% in test [4]; 97.2% in [5]; 104% in test [6]. Moreover, the results for the growth in test [7], in test [8] and in [9] were 106%, 95.4% and 117%, respectively.

Take `COc1ccc(/C=C/C(=O)c2cccc(B(O)O)c2)cc1O`: the growth in test [1] is -10% (active); in test [2] it was 8.39% (active); in test [3] it was 48.2%; in test [4], 41.5%; in test [5], 47.8%; in test [6] it was 87.4%. For the same molecule, the values for the growth in test [7], in test [8] and in test [9] were 0.0331% (active), 75% and 70.6%, respectively.

For the molecule `CC(=O)Nc1ccc(S(=O)(=O)NC(CCC(=O)Nc2ccc(Cl)cc2)C(=O)O)cc1` (stereo unspecified), the growth in test [1] was 102%; in test [2], 77.4%; in [3], 95%; in test [4], 108%; in test [5] it was 102%; in test [6], 98.8%. Also, the growth in [7] is 99.2%; in test [8], 98%; in test [9] it was 99.2%.
